Screening data (PubChem BioAssay)
In the library only some 2.9% were active in any assay of this set; here they are far more common.
EBV LMP1 NFkB – EBV LMP1-driven NF-kappaB luciferase reporter inhibitors, primary screen, cell-based, luminescence, single point. inhibition, % at 12.5 µM. LMP1-induced NF-kappaB luciferase reporter cells. AID 504558, 2011. actives 0.69% (n = 350,000); in the data active means inhibition above about 41%; inconclusive means no clear call, values can overlap the other calls;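 further: 0% = neutral control wells and 100% = reference inhibitor control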
CF NFkB block – inhibitors of PAF-induced NF-kB signaling, primary screen, cell-based, GFP fluorescence, uHTS; inhibition, % at 5 µM; actives 0.86% (n = 360,000); KKLEB NF-kB-GFP reporter, GFP fluorescence overnight;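 active means at least 50% inhibition at 5 µM, scaled per plate between neutral and stimulator controls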;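 further: PAF is a Pseudomonas aeruginosa culture filtrate used as stimulus; plate controls were PAF-stimulated DMSO wells for no effect and unstimulated DMSO wells for full effect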
HIF-2a block – HIF-2a reporter inhibitors, primary screen, luminescence, 786-0 RCC cells | inhibition, % at 18.8 µM | AID 624352, 2012 | actives 0.72% (n = 360,000) | 786-0 RCC cells HIF-2a reporter, luciferase luminescence, overnight;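 active means inhibition of the luminescence signal of 40% or more relative to plate controls, in a single-dose primary screen at 18.75 µM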
Shn3 3UTR inh – reduction of Shn3 3'UTR firefly luciferase signal, primary screen, Schnurri-3 inhibitor project, cell-based, Clone20 osteoblasts, set 2; Clone20 osteoblast Shn3 3'UTR firefly luciferase, 24 h; actives 0.52% (n = 360,000); inhibition, % at 12.5 µM;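 active means mean inhibition of at least 75% with every replicate also reaching 75%; inconclusive means mean inhibition at least 75% but some replicate below; inactive means mean inhibition below 75%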;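 further: 0% = median of neutral control wells and 100% = pilot-screen positive control compound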
Peg3 prom inh-1 – Peg3 promoter-driven luciferase inhibitors, primary screen, cell-based, HeLa, luciferase luminescence; inhibition, % at 20 µM; HeLa PEG-Prom luciferase reporter, overnight; actives 1.7% (n = 360,000); AID 588405, 2011;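 active means inhibition of at least 50% at 20 µM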
KKLEB tox – cytotoxicity in KKLEB CF airway cells, primary screen, cytotoxicity control for CF NF-kB inhibitor project, cell-based, uHTS, fluorescence assay plates; KKLEB CF airway cells viability, ATPlite luminescence, overnight; hits give low values; cells stimulated with P. aeruginosa culture filtrate; activity change (cytotoxicity), % at 5 µM; actives 0.36% (n = 360,000); AID 602141, 2011;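 active means corrected activity change at or below -50% at 5 µM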
Peg3 prom inh-2 – Peg3 promoter reporter inhibitors, retest, confirmation, cell-based, HeLa, luciferase reporter, single concentration. shares compounds with Peg3 prom inh-1. HeLa PEG-Prom luciferase reporter, luminescence, overnight. inhibition, % at 20 µM. actives 84% (n = 1,300). AID 602417, 2012;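 active means at 20 µM dose, 40% or more inhibition averaged across four replicates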
CF NFkB conf – inhibitors of PAF-induced NF-kB signaling, retest, confirmation, cell-based, GFP fluorescence, single concentration; shares compounds with CF NFkB block; KKLEB CF airway cells, overnight; inhibition, % at 5 µM; actives 64% (n = 1,300); AID 602472, 2012; in the data active means inhibition above about 40%;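 further: stimulus PAF is a Pseudomonas aeruginosa filtrate and not platelet activating factor; plate controls were DMSO wells with stimulus for no effect and unstimulated DMSO wells for full effect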
Mdm2 MdmX conf – retested Mdm2-MdmX interaction blockers, confirmation, cell-based, luminescence, single concentration, set 2 | shares compounds with HIF-2a block | SaOS-2 split-luciferase Mdm2/MdmX complementation | inhibition, % at 8 µM | actives 99% (n = 740) | AID 504601, 2011;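 active means mean inhibition of the luminescence signal across two replicates at or above 26 percent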
Target sequence (O15151 whole entry, looked up): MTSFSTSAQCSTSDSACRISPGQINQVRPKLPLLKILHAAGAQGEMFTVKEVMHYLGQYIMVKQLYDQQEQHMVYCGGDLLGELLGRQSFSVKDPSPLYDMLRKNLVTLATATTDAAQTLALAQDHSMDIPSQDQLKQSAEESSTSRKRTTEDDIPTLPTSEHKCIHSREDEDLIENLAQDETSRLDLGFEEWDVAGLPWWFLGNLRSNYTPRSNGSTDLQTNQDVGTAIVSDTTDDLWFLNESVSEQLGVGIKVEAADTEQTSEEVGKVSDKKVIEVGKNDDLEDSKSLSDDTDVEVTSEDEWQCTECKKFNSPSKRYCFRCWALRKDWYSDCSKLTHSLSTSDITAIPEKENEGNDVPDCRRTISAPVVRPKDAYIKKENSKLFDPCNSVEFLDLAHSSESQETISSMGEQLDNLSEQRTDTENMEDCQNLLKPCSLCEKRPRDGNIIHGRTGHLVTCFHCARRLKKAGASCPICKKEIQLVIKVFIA
Target sequence (Q00987 whole entry, looked up): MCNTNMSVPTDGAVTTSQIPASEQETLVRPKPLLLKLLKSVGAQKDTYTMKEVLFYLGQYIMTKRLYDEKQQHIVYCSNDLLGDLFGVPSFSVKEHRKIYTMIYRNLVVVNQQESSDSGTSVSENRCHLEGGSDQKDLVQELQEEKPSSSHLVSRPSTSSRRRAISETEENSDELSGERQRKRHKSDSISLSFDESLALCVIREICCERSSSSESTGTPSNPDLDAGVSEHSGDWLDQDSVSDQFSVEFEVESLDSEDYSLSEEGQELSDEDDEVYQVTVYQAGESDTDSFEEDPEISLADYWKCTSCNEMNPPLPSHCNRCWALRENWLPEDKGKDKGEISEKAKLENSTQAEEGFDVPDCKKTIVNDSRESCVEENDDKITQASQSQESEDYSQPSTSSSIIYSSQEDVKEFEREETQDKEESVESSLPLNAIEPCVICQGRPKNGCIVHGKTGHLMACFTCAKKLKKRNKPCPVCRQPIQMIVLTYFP
HIF-2a conf – HIF-2a reporter inhibitor retest, confirmation, luminescence, 786-0 RCC cells; shares compounds with HIF-2a block; HIF-2a luciferase reporter luminescence, overnight; inhibition, % at 18.8 µM; actives 56% (n = 1,800);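 active means mean inhibition across four replicates of at least 40 percent at the single tested concentration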
HIF-1a counter – HIF-1a luciferase reporter signal reduction – MiaPaCa-2 cells, single concentration, counter-screen for HIF-2a inhibitor project, confirmation | shares compounds with HIF-2a block | MiaPaCa-2 HIF-1a luciferase reporter, desferoxamine, overnight | inhibition, % at 18.8 µM | actives 72% (n = 1,800) | AID 651589, 2012;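 active means mean inhibition of the reporter signal across four replicates at the single tested dose of 50% or more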
Active calls of the source: *; ? = inconclusive; . = not tested or not shown.

SMILES	EBV LMP1 NFkB	CF NFkB block	HIF-2a block	Shn3 3UTR inh	Peg3 prom inh-1	KKLEB tox	Peg3 prom inh-2	HIF-2a conf	HIF-1a counter	others
CCC1(O)C(=O)OCc2c1cc1n(c2=O)Cc2cc3cc(O)ccc3nc2-1 (stereo unspecified)	86*	84*	52*	29	63*	-27	52*	17	102*	CF NFkB conf=110*
COc1ccc(-c2oc3ccc(-c4cc(OC)c(OC)c(OC)c4)cc3c2C#Cc2ccccn2)cc1	6	72*	7	16	54*	4	51*	.	.	CF NFkB conf=28
CCC(C)NS(=O)(=O)c1ccc(OCC(=O)NCc2ccco2)cc1 (stereo unspecified)	-5	-3	11	-14	16	5	.	.	.
CN1CCN(C(=O)CCN2C(=O)/C(=C\c3ccc(F)cc3)SC2=S)CC1	-9	7	-17	-76	15	12	.	.	.
COC1=C(Nc2ccc(O)cc2)C(=O)c2ccccc2C1=O	1	19	-100	-2	-36	4	.	.	.
CNC[C@H](CC1CCCCC1)NC[C@H](Cc1ccccc1)NCCC12CC3CC(CC(C3)C1)C2	-14	65*	96*	98*	99*	-85*	100*	16	104*	Mdm2 MdmX conf=103*
COc1ccc(C2=Nc3ccccc3N(C(=O)c3ccc(C)cc3)C2C(=O)Nc2c(C)cccc2C)cc1 (stereo unspecified)	.	.	-32	.	.	.	.	.	.
Cc1ccc(C(CC(=O)O)NC(=O)CCNC(=O)c2ccco2)cc1 (stereo unspecified)	1	11	8	1	-11	-21	.	.	.
Fc1ccc(-c2nnc(NC3=NCCCCC3)o2)cc1	65*	6	67*	58	82*	-10	57*	75*	66*
O=C(c1ccc2nccnc2c1)N1CCCC(Nc2ccc(F)c(F)c2)C1 (stereo unspecified)	-7	39	2	-11	-1	-8	.	.	.
CCCCCCSc1cccc(-c2nc3ccc(C)cn3c2NCc2ccccc2)c1	6	21	-185	-6	-59	9	.	.	.
CCOC(=O)c1ccc2nc(Nc3nc4ccc(F)cc4s3)sc2c1	24	25	91*	35	96*	-10	93*	93*	73*
CCOC(=O)c1c(NC(C)=O)sc2c(OCC(O)CN(CC)CC)c(Br)ccc12 (stereo unspecified)	-28	-29	78*	-2	86*	-13	98*	4	106*
Cc1cc(NC(=O)CSc2ccc(-c3ccc(Br)cc3)nn2)no1	-14	14	-75	0	-124	-6	.	.	.
O=C(O)c1cccc(N/N=C/c2cccs2)c1	57*	-27	82*	66	83*	6	68*	86*	-5
Cn1nnnc1Sc1ncnc2scc(-c3cccc4ccccc34)c12	5	48	53*	-4	98*	-43	97*	68*	105*
CCOC(=O)c1c(C)[nH]c(C)c1C(=O)COc1ncnc2cc([N+](=O)[O-])ccc12	4	-23	-11	-6	21	5	.	.	.
O=C(NCCOc1ccccc1)c1ccccc1Cl	-23	-9	-163	-9	-169	13	.	.	.
CCOc1ccc(NC(=O)c2ccccn2)cc1	65*	-17	56*	48	67*	-31	46*	70*	71*
Cc1nc2cc(NC(=O)Nc3ccc(Br)cc3)ccc2o1	-21	9	-236	-42	-356	7	.	.	.
CC1CCN(c2ccc(-c3cccc(NC(=O)C(F)(F)F)c3)nn2)CC1	80*	22	88*	83	86*	-66*	87*	94*	93*
Cc1ccc(-n2cc(-c3ccccc3)c3c(N4CCOCC4)ncnc32)cc1	-5	84*	16	-32	67*	-17	63*	.	.	CF NFkB conf=87*
O=C(Nc1ccccn1)c1cc2ccccc2o1	46*	-3	45*	-22	51*	-29	45*	70*	61*
CC(C)(C)OC(=O)CNC(=O)c1nc[nH]c1C(=O)NCc1ccc(CNC(=O)OC(C)(C)C)cc1	4	7	15	53	23	-4	.	.	.
Clc1ccc(-c2ccnc(Oc3cc(Cl)ccc3Cl)n2)cc1	4	-14	5	18	28	-1	.	.	.
CCc1nc(Sc2nnnn2-c2ccccc2)c2c3c(sc2n1)CCCC3	13	59*	34	-1	60*	-19	61*	.	.	CF NFkB conf=28
C[C@@H](C(=O)Nc1ccc2c(c1)OCCO2)n1c(=O)[nH]c2ccccc2c1=O	43*	6	42*	10	50*	-14	51*	45*	78*
O=C(CCCN1C(=O)/C(=C/c2ccco2)SC1=S)Nc1cccc(C(=O)O)c1	1	-7	14	5	5	3	.	.	.
O=[N+]([O-])c1cc(Cl)cc(/C=N\Nc2ccccn2)c1O	31	85*	8	89*	55*	-93*	55*	.	.	Mdm2 MdmX conf=88*
COC(=O)c1cc(C(=O)OC)[nH]n1	-1	-12	17	-12	6	17	.	.	.
